# Measured values taken from PubChem BioAssay (NCI).
# The panel holds about 79,000 compounds, 15% with a hit somewhere; the sample as a whole holds those more often. A number with no mark means an inactive call. Activity calls are given as the source filed them. Cut-off read from the data, not from the text of the source: active = growth inhibition above about 70%; inactive = the rest.
# Assay: NCI Yeast Anticancer Drug Screen. Data for the cln2 rad14 strain (AID 165);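 note: 0% = growth equal to vehicle treated cultures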
# Conditions: S. cerevisiae cln2 rad14 strain, at 50.0 µM, hits give high values
# Outline: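 Strain: cln2 rad14 yeast, altered in cell cycle control and DNA damage repair. Read-out: growth inhibition vs vehicle.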
row,SMILES,growth inhibition
1,COC(=O)c1nc(=S)[nH]c(C(=O)OC)c1C(=O)c1ccccc1O,3.4%
2,O=CNNC(=O)Nc1cccc2ccccc12,-5.75%
3,CCOC(=O)c1ccc(CSc2ccc(OC)cc2)cc1,76.5% (active)
4,COc1ccccc1/C=C1/Sc2scc(CC(=O)Nc3ccccc3)[n+]2C1=O,17.7%
5,CC(C)Cn1cnc2c(Sc3c([N+](=O)[O-])ncn3C)nc(N)nc21,-1.4%
6,N=C1C(O)C2(I)c3ccccc3N3C(=N)C(O)C4c5ccccc5N1C4C32 (stereo not given),-5.8%
7,CCCCCCCCCCCCCCCC[N+](C)(C)Cc1ccccc1,99% (active)
8,N#CC1(CCCI)CCCC1,-7.45%
9,CCOC(=O)C1C(=O)CC(O)(c2ccccc2)C(C(=O)OCC)C1c1ccc(OC)cc1 (stereo not given),-31.1%
10,CCCCCCCCCCCCC(F)C(=O)OCC1OC(n2cc(C)c(=O)[nH]c2=O)CC1N=[N+]=[N-] (stereo not given),-14.8%
11,C(=C/c1ccccc1)/C=N/N1CCN(/N=C/C=C/c2ccccc2)CC1,-7.1%
12,COc1cccc2c1oc(=O)c1ccccc12,-66.8%
13,COC(=O)c1nnn(-c2cc(Cl)ccc2Cl)c1C(=O)c1ccc(OC)cc1,53.7%
14,Cc1ccc(C(C)C)nc1,25.2%
15,CCOc1ccccc1N1C(=O)C(=O)C(c2nc3ccccc3o2)C(=O)C1=O,-15.9%
16,CCCCCCC1(C=O)C(=O)NC(=O)N1C (stereo not given),13.3%
17,Cn1c(=O)c2c(nc(Cl)n2Cc2ccc([N+](=O)[O-])cc2)n(C)c1=O,-39.3%
18,S=c1sc2ccccc2n1CN1CCCC1,11.9%
19,NN(CC(=O)O)CC(=O)O,4.75%
20,O=C1NC2CCC(NC(=O)N1c1ccccc1)C1=C2C1,-0.8%

row,SMILES,growth inhibition
1,COc1ccc2c(c1)CCCN2c1ccc(N=C(N)N)cc1,-17.8%
2,O=C(O)Cc1cc2cccc([N+](=O)[O-])c2[nH]1,-1.85%
3,CCOC(=O)C1SC(=S)N(c2ccccc2)C1N (stereo not given),-11.6%
4,COc1cc(Cc2c(OC)c(OC)cc(C)c2C(=O)O)cc(OC)c1,6.95%
5,C/C(=C\c1ccccc1)C(=O)c1ccccc1,-3.15%
6,Cc1cc2nc3c(C(O)C(O)C(O)CO)nn(-c4ccccc4)c3nc2cc1C (stereo not given),-15.6%
7,CCOc1ccccc1OCC,12.3%
8,Cc1ccc(NC(=O)/C=C2\CONC(c3ccccc3)=N2)cc1,-15.2%
9,CC(=O)OC1CCC2(C)C(C1)CC(OC(C)=O)C1C2CC(OC(C)=O)C2(C)C(C(C)CC=C(c3ccccc3)c3ccccc3)CCC12 (stereo not given),-13.7%
10,O=C1c2ccccc2C(O)(C#Cc2ccccc2)c2c1c(-c1ccccc1)c1ccccc1c2-c1ccccc1 (stereo not given),9.75%
11,C[n+]1ccc(NN)cc1,12.6%
12,O=C1OC(c2ccccc2)=CC1(Cc1ccccc1)Cc1ccccc1,-35.2%
13,CCSC(SCC)C(SCC)C(OC(=O)c1ccccc1)C(OC(=O)c1ccccc1)C(COC(=O)c1ccccc1)OC(=O)c1ccccc1 (stereo not given),-5.3%
14,CCOC(=O)N1CCC2C(=C(C)C(C)C3=C2C(=O)c2ccccc2C3=O)C1 (stereo not given),16.9%
15,CCC(C)C(C)(O)CC (stereo not given),4.1%
16,Cc1cc(O)c(C)c(C)c1C,2.1%
17,O=C1C(=O)N(CN2CCCCC2)c2ccccc21,10.9%
18,CN1CCCC(NC(c2ccccc2)c2ccccc2)C1 (stereo not given),-11.8%
19,Cc1cccc(C)c1NC(=S)NC(=O)c1cccc(Cl)c1,-10.5%
20,C/C(=C\CC1C(=O)N(c2ccccc2)N(c2ccccc2)C1=O)CO,-18.2%

# Assay: NCI Yeast Anticancer Drug Screen. Data for the bub3 strain (AID 167)
# Conditions: S. cerevisiae bub3 mutant strain, at 50.0 µM, hits give high values
# Outline: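 Readout: yeast growth inhibition, expressed relative to vehicle-only wells. The test organism is a mutant strain from a panel with lesions in DNA repair or checkpoint genes.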
row,SMILES,growth inhibition
1,COC(=O)c1nc(=S)[nH]c(C(=O)OC)c1C(=O)c1ccccc1O,29.1%
2,O=CNNC(=O)Nc1cccc2ccccc12,-32.1%
3,CCOC(=O)c1ccc(CSc2ccc(OC)cc2)cc1,80.5% (active)
4,COc1ccccc1/C=C1/Sc2scc(CC(=O)Nc3ccccc3)[n+]2C1=O,-4.7%
5,CC(C)Cn1cnc2c(Sc3c([N+](=O)[O-])ncn3C)nc(N)nc21,2.1%
6,N=C1C(O)C2(I)c3ccccc3N3C(=N)C(O)C4c5ccccc5N1C4C32 (stereo not given),-29.4%
7,CCCCCCCCCCCCCCCC[N+](C)(C)Cc1ccccc1,98.8% (active)
8,N#CC1(CCCI)CCCC1,-2.3%
9,CCOC(=O)C1C(=O)CC(O)(c2ccccc2)C(C(=O)OCC)C1c1ccc(OC)cc1 (stereo not given),6.95%
10,CCCCCCCCCCCCC(F)C(=O)OCC1OC(n2cc(C)c(=O)[nH]c2=O)CC1N=[N+]=[N-] (stereo not given),10.7%
11,C(=C/c1ccccc1)/C=N/N1CCN(/N=C/C=C/c2ccccc2)CC1,18.5%
12,COc1cccc2c1oc(=O)c1ccccc12,-2.35%
13,COC(=O)c1nnn(-c2cc(Cl)ccc2Cl)c1C(=O)c1ccc(OC)cc1,37.4%
14,Cc1ccc(C(C)C)nc1,22.5%
15,CCOc1ccccc1N1C(=O)C(=O)C(c2nc3ccccc3o2)C(=O)C1=O,2.55%
16,CCCCCCC1(C=O)C(=O)NC(=O)N1C (stereo not given),4.1%
17,Cn1c(=O)c2c(nc(Cl)n2Cc2ccc([N+](=O)[O-])cc2)n(C)c1=O,20.1%
18,S=c1sc2ccccc2n1CN1CCCC1,8.3%
19,NN(CC(=O)O)CC(=O)O,29.1%
20,O=C1NC2CCC(NC(=O)N1c1ccccc1)C1=C2C1,-3.4%

row,SMILES,growth inhibition
1,COc1ccc2c(c1)CCCN2c1ccc(N=C(N)N)cc1,27.9%
2,O=C(O)Cc1cc2cccc([N+](=O)[O-])c2[nH]1,-16.1%
3,CCOC(=O)C1SC(=S)N(c2ccccc2)C1N (stereo not given),-4.45%
4,COc1cc(Cc2c(OC)c(OC)cc(C)c2C(=O)O)cc(OC)c1,-13.9%
5,C/C(=C\c1ccccc1)C(=O)c1ccccc1,3.45%
6,Cc1cc2nc3c(C(O)C(O)C(O)CO)nn(-c4ccccc4)c3nc2cc1C (stereo not given),-5.05%
7,CCOc1ccccc1OCC,-11.2%
8,Cc1ccc(NC(=O)/C=C2\CONC(c3ccccc3)=N2)cc1,-6.9%
9,CC(=O)OC1CCC2(C)C(C1)CC(OC(C)=O)C1C2CC(OC(C)=O)C2(C)C(C(C)CC=C(c3ccccc3)c3ccccc3)CCC12 (stereo not given),-39.9%
10,O=C1c2ccccc2C(O)(C#Cc2ccccc2)c2c1c(-c1ccccc1)c1ccccc1c2-c1ccccc1 (stereo not given),-8.3%
11,C[n+]1ccc(NN)cc1,17.6%
12,O=C1OC(c2ccccc2)=CC1(Cc1ccccc1)Cc1ccccc1,2.6%
13,CCSC(SCC)C(SCC)C(OC(=O)c1ccccc1)C(OC(=O)c1ccccc1)C(COC(=O)c1ccccc1)OC(=O)c1ccccc1 (stereo not given),4.25%
14,CCOC(=O)N1CCC2C(=C(C)C(C)C3=C2C(=O)c2ccccc2C3=O)C1 (stereo not given),62.4%
15,CCC(C)C(C)(O)CC (stereo not given),-8.8%
16,Cc1cc(O)c(C)c(C)c1C,-9.85%
17,O=C1C(=O)N(CN2CCCCC2)c2ccccc21,22.4%
18,CN1CCCC(NC(c2ccccc2)c2ccccc2)C1 (stereo not given),34.5%
19,Cc1cccc(C)c1NC(=S)NC(=O)c1cccc(Cl)c1,-20.4%
20,C/C(=C\CC1C(=O)N(c2ccccc2)N(c2ccccc2)C1=O)CO,-28.6%
